The values below come from the supplement of paper PMC7366291.

Counter-ions that a name gives are not always drawn. ± gives the standard deviation or the standard deviation of the averaged measurements.

Common to all, as to conditions: 25 µM; exposure: 24-48 hpf
Test [1] concerns Danio rerio Tg(wt1b:EGFP) embryo, pronephros. Briefly: glomerular separation, fold change vs DMSO control; higher = glomeruli further apart (abnormal). In short, it runs like this: (§1)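 In HEPES-buffered E3 with 0.003% PTU and 0.5% DMSO, dechorionated Tg(wt1b:EGFP) zebrafish embryos were exposed to 25 μM compound from 24 to 48 hpf at 28.5°C. Pronephroi were then imaged dorsally at 470 nm in 10 z-slices, in 96-well plates filled with agarose. On maximum projections, a Fiji macro turned 16 manually placed reference points into distances and angles, and values more than 2 SD from the feature mean were excluded. Features are fold changes relative to the mean of DMSO-treated embryos from the same day.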

Test [2] has the same test system. The test can be described thus: glomerular width (mean of left and right), fold change vs DMSO control; higher = wider glomerulus. In short, it runs like this: as §1
Test [3] has the same test system. Briefly: fraction of imaged embryos annotated as normal kidney; higher = less nephrotoxic; extreme values may be limits of the assay. In short, it runs like this:
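Dechorionated Tg(wt1b:EGFP) zebrafish embryos were incubated with 25 μM compound in 0.5% DMSO, 5 mM HEPES-buffered E3 and 0.003% PTU from 24 to 48 hpf at 28.5°C. Pronephroi were then imaged by widefield fluorescence, and the fraction of embryos per treatment assigned by hand to the normal-kidney category is given.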

For test [4] the test system is unchanged. The test can be described thus: pronephric angle neck segment to proximal convoluted tubule (mean of left and right), fold change vs DMSO control; higher = larger pronephric angle. In short, it runs like this: as §1

As to `CS(=O)(=O)c1ccc([C@@H](O)[C@@H](CF)NC(=O)C(Cl)Cl)cc1` [Florfenicol], the glomerular separation in test [1] amounted to 1.03 ± 0.47. Further, the glomerular width in test [2] was determined as 1.01 ± 0.083. The “fraction of imaged embryos annotated as normal kidney” value (from here on “fraction of imaged embryos annotated”) in test [3] amounted to 1. In addition, the “pronephric angle neck segment” value in test [4] stood at 1.01 ± 0.034.

As to `N=C(N)NS(=O)(=O)c1ccc(N)cc1` [Sulfaguanidine], in test [1], the glomerular separation came out at 1.04 ± 0.35. Further, the glomerular width in test [2] was 0.979 ± 0.034. The “fraction of imaged embryos annotated” value in test [3] is 0.833. In addition, in test [4], the “pronephric angle neck segment” value was found to be 1.02 ± 0.036.

`CCCNC(C)(C)COC(=O)c1ccccc1` [Meprylcaine hydrochloride] came in with a glomerular separation in test [1] of 1.08 ± 0.26. This compound showed a glomerular width in test [2] of 0.936 ± 0.03. Besides, the “fraction of imaged embryos annotated” value in test [3] was determined as 1. In addition, the “pronephric angle neck segment” value in test [4] stood at 0.9842 ± 0.0035.

Take `CCCNC(=O)NS(=O)(=O)c1ccc(Cl)cc1` [Chlorpropamide]: the glomerular separation in test [1] was found to be 1.09 ± 0.39. Besides, the glomerular width in test [2] is 1.06 ± 0.087. Also, the “fraction of imaged embryos annotated” value in test [3] is 0.75. In test [4], the “pronephric angle neck segment” value was determined as 1.051 ± 0.0085.

In the case of `N[C@@H](Cc1cc(I)c(Oc2ccc(O)c(I)c2)c(I)c1)C(=O)O` [Liothyronine], the glomerular separation in test [1] came to 0.912 ± 0.45. In test [2], this compound had a glomerular width of 0.9338 ± 0.0093. For the same compound, in test [4], the “pronephric angle neck segment” value was found to be 1.01 ± 0.018.

As to `CC(c1cc2ccccc2s1)N(O)C(N)=O` (centres undefined) [Zileuton], in test [1], the glomerular separation was determined as 1.25 ± 0.57. In test [2], the glomerular width came to 0.993 ± 0.02. In addition, in test [3], the “fraction of imaged embryos annotated” value was found to be 0.667. The “pronephric angle neck segment” value in test [4] amounted to 1.11 ± 0.072.

`CC1(C)S[C@@H]2[C@H](NC(=O)Cc3ccccc3)C(=O)N2[C@H]1C(=O)O` [Benzylpenicillin sodium]: the glomerular separation in test [1] worked out at 0.915 ± 0.33. In test [2], the glomerular width was 1.02 ± 0.014. In test [3], the “fraction of imaged embryos annotated” value was found to be 0.833. Moreover, the “pronephric angle neck segment” value in test [4] was 1.017 ± 0.0055.

Take `CC(C)CN(C[C@@H](O)[C@H](Cc1ccccc1)NC(=O)O[C@H]1CO[C@H]2OCC[C@H]21)S(=O)(=O)c1ccc(N)cc1` [Darunavir]: the glomerular separation in test [1] turned out to be 1.16 ± 0.42. Further, the glomerular width in test [2] was determined as 0.976 ± 0.018. Besides, the “pronephric angle neck segment” value in test [4] stood at 0.9599 ± 0.0035.

`CC1(C)[C@H](C(=O)O)N2C(=O)C[C@H]2S1(=O)=O` [Sulbactam] registered a glomerular separation in test [1] of 0.653 ± 0.18. In test [2], this compound showed a glomerular width of 1.07 ± 0.04. The “pronephric angle neck segment” value in test [4] was 0.952 ± 0.039.

The compound `CC1(C)S[C@@H]2[C@H](NC(=O)[C@H](C(=O)O)c3ccsc3)C(=O)N2[C@H]1C(=O)O` [Ticarcillin sodium] came in with a glomerular separation in test [1] of 0.953 ± 0.36. This compound also displayed a glomerular width in test [2] of 1.01 ± 0.048. The “fraction of imaged embryos annotated” value in test [3] came out at 0.8. Besides, the “pronephric angle neck segment” value in test [4] came out at 1.006 ± 0.0094.

Take `COc1ccc(CC2c3cc(OC)c(OC)cc3CC[N+]2(C)CCC(=O)OCCCCCOC(=O)CC[N+]2(C)CCc3cc(OC)c(OC)cc3C2Cc2ccc(OC)c(OC)c2)cc1OC` (centres undefined) [Atracurium besylate]: the glomerular separation in test [1] worked out at 1.2 ± 0.6. The glomerular width in test [2] is 0.944 ± 0.012. Moreover, the “fraction of imaged embryos annotated” value in test [3] is 0.917. Moreover, the “pronephric angle neck segment” value in test [4] was 0.954 ± 0.016.

As to `CC(C)[N+](C)(CCOC(=O)C1c2ccccc2Oc2ccccc21)C(C)C` [Propantheline bromide], the glomerular separation in test [1] amounted to 1.29 ± 0.47. For the same compound, the glomerular width in test [2] was determined as 0.966 ± 0.062. The “fraction of imaged embryos annotated” value in test [3] amounted to 0.667. The “pronephric angle neck segment” value in test [4] turned out to be 0.942 ± 0.01.

In test [1], `COc1ccc(CCN(C)CCCC(C#N)(c2ccc(OC)c(OC)c2)C(C)C)cc1OC` (centres undefined) [Verapamil hydrochloride] registered a glomerular separation of 1.1 ± 0.41. In addition, the glomerular width in test [2] is 0.995 ± 0.019. Moreover, the “pronephric angle neck segment” value in test [4] turned out to be 1.075 ± 0.0043.

`CN(C)CC/C=C1/c2ccccc2COc2ccc(CC(=O)O)cc21` [Olopatadine hydrochloride]: in test [1], the glomerular separation came out at 0.914 ± 0.34. In addition, the glomerular width in test [2] is 0.97 ± 0.013. Besides, the “fraction of imaged embryos annotated” value in test [3] is 0.833. In addition, the “pronephric angle neck segment” value in test [4] was determined as 1.03 ± 0.025.

As to `CC12CC3CC(C)(C1)CC(N)(C3)C2` [Memantine Hydrochloride], the glomerular separation in test [1] was determined as 1 ± 0.34. The glomerular width in test [2] amounted to 1.05 ± 0.079. Also, in test [3], the “fraction of imaged embryos annotated” value amounted to 0.917. Also, the “pronephric angle neck segment” value in test [4] came out at 0.9526 ± 0.0081.

In test [1], `O=C(O)c1cn(C2CC2)c2cc(N3CCNCC3)c(F)cc2c1=O` [Ciprofloxacin hydrochloride monohydrate] came in with a glomerular separation of 0.914 ± 0.36. The same compound came in with a glomerular width in test [2] of 0.94012 ± 0.00024. The “fraction of imaged embryos annotated” value in test [3] turned out to be 0.833. Also, in test [4], the “pronephric angle neck segment” value came out at 0.988 ± 0.023.

For the compound `CN[C@@H]1[C@H](O[C@H]2[C@H](O[C@H]3[C@H](O)[C@@H](O)[C@H](N=C(N)N)[C@@H](O)[C@@H]3N=C(N)N)O[C@@H](C)[C@]2(O)C=O)O[C@@H](CO)[C@H](O)[C@H]1O` [Streptomycin sulfate], the glomerular separation in test [1] is 0.691 ± 0.22. In addition, the glomerular width in test [2] worked out at 1.08 ± 0.098. Besides, the “fraction of imaged embryos annotated” value in test [3] was determined as 0.917. The “pronephric angle neck segment” value in test [4] stood at 0.959 ± 0.043.

Regarding `CCC(C)(C)C(=O)O[C@H]1C[C@@H](C)C=C2C=C[C@H](C)[C@H](CC[C@@H]3C[C@@H](O)CC(=O)O3)[C@H]21` [Simvastatin], in test [1], the glomerular separation is 4.7 ± 1.8. The same compound showed a glomerular width in test [2] of 0.658 ± 0.034. Moreover, in test [4], the “pronephric angle neck segment” value was determined as 1.8 ± 0.065.

In the case of `CCOC(=O)N1CCC(=C2c3ccc(Cl)cc3CCc3cccnc32)CC1` [Loratadine], the glomerular separation in test [1] was found to be 1.4 ± 0.98. Moreover, in test [2], the glomerular width came to 0.989 ± 0.055. Also, in test [4], the “pronephric angle neck segment” value was 1.1 ± 0.021.

In the case of `COc1cc(C(=O)OCCCN2CCCN(CCCOC(=O)c3cc(OC)c(OC)c(OC)c3)CC2)cc(OC)c1OC` [Dilazep dihydrochloride], the glomerular separation in test [1] was 1 ± 0.36. In test [2], this compound returned a glomerular width of 0.986 ± 0.055. In test [3], the “fraction of imaged embryos annotated” value was 0.75. For the same compound, the “pronephric angle neck segment” value in test [4] was 1.08 ± 0.089.

For `N/C(=N\C(=O)c1nc(Cl)c(N)nc1N)NCc1ccccc1` [Benzamil hydrochloride], in test [1], the glomerular separation was 0.935 ± 0.43. The compound further came in with a glomerular width in test [2] of 1.05 ± 0.019. The “fraction of imaged embryos annotated” value in test [3] was 0.917. For the same compound, the “pronephric angle neck segment” value in test [4] is 0.98 ± 0.018.

In the case of `CC1(C)S[C@@H]2[C@H](NC(=O)[C@H](NC(=O)N3CCNC3=O)c3ccccc3)C(=O)N2[C@H]1C(=O)O` [Azlocillin sodium salt], the glomerular separation in test [1] was found to be 0.819 ± 0.3. The compound further returned a glomerular width in test [2] of 1.01 ± 0.023. Besides, the “fraction of imaged embryos annotated” value in test [3] was 0.5. Besides, the “pronephric angle neck segment” value in test [4] worked out at 0.928 ± 0.015.

Take `NC[C@H]1CC[C@H](C(=O)O)CC1` [Tranexamic acid]: the glomerular separation in test [1] was determined as 0.901 ± 0.18. The compound also displayed a glomerular width in test [2] of 0.9771 ± 0.0082. In test [3], the “fraction of imaged embryos annotated” value came to 1. In addition, in test [4], the “pronephric angle neck segment” value came to 1.05 ± 0.022.

For `CN(C)CCCN1c2ccccc2Sc2ccc(C(F)(F)F)cc21` [Triflupromazine hydrochloride], the glomerular separation in test [1] is 0.863 ± 0.37. Also, the glomerular width in test [2] amounted to 1.033 ± 0.0067. For the same compound, the “pronephric angle neck segment” value in test [4] was found to be 0.954 ± 0.014.

Take `Brc1c(NC2=NCCN2)ccc2nccnc12` [Brimonidine L-Tartrate]: the glomerular separation in test [1] was 0.614 ± 0.22. This compound yielded a glomerular width in test [2] of 1.11 ± 0.043. For the same compound, the “fraction of imaged embryos annotated” value in test [3] worked out at 1. Further, the “pronephric angle neck segment” value in test [4] turned out to be 0.993 ± 0.1.

As to `CC(C(=O)O)c1cccc(C(=O)c2ccccc2)c1` (centres undefined) [Ketoprofen], in test [1], the glomerular separation was 1.58 ± 0.77. For the same compound, the glomerular width in test [2] amounted to 0.83 ± 0.037. For the same compound, in test [4], the “pronephric angle neck segment” value was determined as 1.1 ± 0.028.

In the case of `Cc1cccc(C)c1NC(=O)C1CCCCN1C` (centres undefined) [Mepivacaine hydrochloride], the glomerular separation in test [1] came to 0.751 ± 0.32. Moreover, the glomerular width in test [2] amounted to 1.06 ± 0.058. Further, the “fraction of imaged embryos annotated” value in test [3] was 0.917. For the same compound, the “pronephric angle neck segment” value in test [4] came out at 0.991 ± 0.054.

For the compound `CC(Oc1c(Cl)cccc1Cl)C1=NCCN1` (centres undefined) [Lofexidine], the glomerular separation in test [1] stood at 1.06 ± 0.22. This compound had a glomerular width in test [2] of 0.9921 ± 0.0057. Also, in test [3], the “fraction of imaged embryos annotated” value turned out to be 0.833. The “pronephric angle neck segment” value in test [4] was 0.96 ± 0.028.
